Assay results from PMC5540273 (PLoS ONE, 2017).

Assays:
Conditions in all cases: concentration: 1 μM, replicates: in singlicate; n = 1
TLK1 = test system: TLK1
TLK2 = test system: TLK2
TNIK = test system: TNIK
TNK1 = test system: TNK1
TNK2 = test system: TNK2
TNNI3K = test system: TNNI3K
TRKA = test system: T1, TRKA
T1 construct: gene NTRK1

TRKB = test system: TRKB
TRKC = test system: T2, TRKC
T2 construct: gene NTRK3

TRPM6 = test system: TRPM6
TSSK1B = test system: TSSK1B
TSSK3 = test system: TSSK3
TTK = test system: TTK
TXK = test system: TXK
[1] = test system: TYK2(JH1domain-catalytic)
[2] = test system: TYK2(JH2domain-pseudokinase)
TYRO3 = test system: TYRO3
ULK1 = test system: ULK1
ULK2 = test system: ULK2
ULK3 = test system: ULK3
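Note: KINOMEscan kinase panel screen.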

SMILES	%Inh (TLK1)	%Inh (TLK2)	%Inh (TNIK)	%Inh (TNK1)	%Inh (TNK2)	%Inh (TNNI3K)	%Inh (TRKA)	%Inh (TRKB)	%Inh (TRKC)	%Inh (TRPM6)	%Inh (TSSK1B)	%Inh (TSSK3)	%Inh (TTK)	%Inh (TXK)	%Inh [1]	%Inh [2]	%Inh (TYRO3)	%Inh (ULK1)	%Inh (ULK2)	%Inh (ULK3)
Cn1cncc1C(=O)NC1CCN(c2ccnc(Nc3ccc(F)cc3)n2)C1 (stereo not drawn) [GSK1379717]	18%	0%	0%	0%	10%	0%	0%	17%	48%	31%	6%	0%	0%	100%	13%	20%	0%	6%	0%	17%
COc1ccc(Nc2nccc(N3CCC(NC(=O)C(C)c4ccc(Cl)cc4)CC3)n2)cc1 (stereo not drawn) [GSK1379812]	7%	0%	0%	0%	8%	2%	49%	0%	0%	0%	0%	53%	0%	0%	0%	0%	0%	0%	0%	0%
COC(=O)c1cccc(NC(=O)NC2CCN(c3ccnc(Nc4ccc(F)cc4)n3)C2)c1 (stereo not drawn) [GSK1379725]	0%	0%	0%	0%	17%	2%	9%	58%	82%	0%	0%	3%	0%	0%	0%	23%	0%	15%	0%	12%
O=C1NC(=O)C(c2ccc(Cl)cc2)=C1Nc1ccc(O)cc1 [SB-340867]	10%	0%	0%	46%	0%	0%	0%	5%	0%	9%	0%	0%	100%	18%	0%	0%	0%	0%	0%	10%
Cc1ccc(NC(=O)c2ccc(Cl)cc2)cc1-c1ccc(C(=O)Nc2ccncc2)cc1 [GSK1398467]	8%	3%	0%	9%	25%	21%	0%	0%	25%	19%	18%	6%	0%	8%	0%	17%	0%	0%	0%	0%
COc1ccc2cc(-c3nc(-c4ccccc4C(C)C)[nH]c3-c3ccncc3)ccc2c1 [SB-660566]	0%	0%	0%	32%	14%	15%	0%	13%	1%	18%	54%	31%	0%	35%	7%	27%	0%	19%	0%	14%
CCc1ccc(-c2ccc3c(c2)-c2n[nH]cc2S(=O)(=O)N3C)cc1	28%	0%	9%	34%	0%	0%	0%	0%	0%	0%	0%	0%	0%	14%	0%	5%	0%	0%	0%	0%
O=C(Nc1n[nH]c2nc(-c3cccs3)c(Br)cc12)C1CC1 [SB-735297]	5%	0%	17%	33%	0%	98.6%	6%	41%	17%	18%	0%	0%	0%	22%	9%	0%	12%	0%	6%	3%
CCCCc1nn2ncccc2c1-c1ccnc(NC2CC2)n1 [GW684374]	15%	7%	0%	0%	0%	0%	0%	6%	0%	25%	0%	9%	0%	0%	6%	32%	0%	0%	0%	0%
COc1ccc(Nc2nccc(N3CCC(NC(=O)C(C)c4ccc(Cl)cc4)C3)n2)cc1 (stereo not drawn) [GSK1379735]	0%	0%	10%	0%	15%	6%	19%	0%	11%	1%	1%	24%	29%	21%	28%	1%	22%	9%	9%	9%
CNc1cc(-c2ccc3c(N)n[nH]c3c2)nc(N)n1 [GSK2224810]	25%	20%	8%	0%	0%	2%	11%	0%	0%	0%	0%	31%	0%	0%	7%	43%	0%	36%	17%	5%
CC(=O)c1c(C)c2cnc(Nc3ccn(C)n3)nc2n(C2CCCC2)c1=O	1%	0%	0%	54%	24%	16%	29%	0%	0%	0%	16%	0%	52%	0%	0%	0%	0%	0%	6%	0%
COc1ccc(Nc2nccc(N3CCC(NC(=O)c4cc5ccccc5s4)C3)n2)cc1 (stereo not drawn) [GSK1379738]	3%	0%	0%	11%	18%	0%	60%	32%	0%	39%	0%	19%	0%	67%	9%	26%	0%	5%	0%	14%
COC(=O)C(NC(=O)NC1CCN(c2ccnc(Nc3ccc(F)cc3)n2)C1)c1ccccc1 (stereo not drawn) [GSK1379712]	14%	6%	17%	0%	0%	24%	51%	6%	29%	44%	14%	23%	3%	0%	13%	22%	0%	0%	3%	4%
CS(=O)(=O)CCNCc1nc(-c2ccc3ncnc(Nc4ccc5c(cnn5Cc5ccccc5)c4)c3c2)cs1.Cl.Cl [GW569716]	0%	0%	0%	0%	18%	0%	0%	73%	40%	0%	0%	1%	3%	3%	22%	57%	0%	0%	0%	0%
O=C(Nc1n[nH]c2nc(-c3ccco3)c(Br)cc12)C1CCN(Cc2ccccc2)C1.O=C(O)[C@H](O)[C@@H](O)C(=O)O (stereo not drawn) [SB-742034]	5%	6%	17%	13%	6%	0%	48%	17%	0%	1%	0%	0%	4%	0%	5%	0%	0%	5%	19%	6%
Cc1ccc(NC(=O)Nc2ccccc2)cc1-c1ccc(C(=O)Nc2ccncc2)cc1 [GSK1398471]	19%	4%	0%	18%	13%	49%	23%	0%	0%	27%	0%	0%	2%	0%	0%	0%	15%	12%	0%	7%
O=C(Nc1n[nH]c2nc(-c3cccs3)c(Br)cc12)C1CCCC1 [SB-743341]	0%	0%	0%	0%	0%	0%	16%	22%	9%	0%	24%	0%	37%	7%	0%	7%	1%	26%	32%	0%
Nc1cccc(-c2ccc3c(N)n[nH]c3c2)n1 [GSK2192730]	33%	21%	24%	0%	0%	0%	0%	0%	0%	18%	0%	10%	6%	17%	12%	17%	0%	5%	0%	18%
CNC(=O)c1ccc(C)c(-n2c(C)cc(OCc3ccc(F)cc3F)c(Br)c2=O)c1	0%	0%	0%	0%	0%	0%	0%	0%	0%	0%	0%	0%	0%	0%	0%	0%	0%	0%	0%	0%
CSc1ccc(-c2nc3n(c2-c2ccncc2)CCC3)cc1 [SKF-105561]	31%	0%	7%	0%	0%	49%	0%	4%	46%	0%	0%	0%	14%	11%	0%	0%	0%	18%	0%	33%

SMILES	%Inh (TLK1)	%Inh (TLK2)	%Inh (TNIK)	%Inh (TNK1)	%Inh (TNK2)	%Inh (TNNI3K)	%Inh (TRKA)	%Inh (TRKB)	%Inh (TRKC)	%Inh (TRPM6)	%Inh (TSSK1B)	%Inh (TSSK3)	%Inh (TTK)	%Inh (TXK)	%Inh [1]	%Inh [2]	%Inh (TYRO3)	%Inh (ULK1)	%Inh (ULK2)	%Inh (ULK3)
COc1ccc(CSc2nnc(-c3ccc4ncsc4c3)o2)cc1C(F)(F)F	0%	7%	0%	0%	0%	0%	0%	0%	13%	0%	0%	0%	13%	0%	0%	0%	0%	0%	0%	0%
COc1ccc(-c2coc3ccc(-c4nnc(C)o4)cc23)cc1	12%	6%	0%	0%	0%	0%	0%	0%	0%	0%	0%	0%	0%	0%	0%	0%	0%	0%	0%	0%
CCn1c(-c2c(N)noc2C)nc2cnccc21 [SB-737856]	0%	0%	0%	0%	22%	6%	0%	0%	0%	0%	19%	3%	0%	31%	0%	21%	12%	18%	7%	16%
COc1nccc(-c2c(-c3ccc(F)cc3)ncn2CCCN2CCOCC2)n1 [SB-282852]	26%	0%	0%	0%	0%	0%	61%	56%	13%	0%	0%	50%	0%	6%	13%	25%	0%	0%	33%	12%
CC(=O)c1cccc(NC(=O)NC2CCN(c3ccnc(Nc4ccc(F)cc4)n3)C2)c1 (stereo not drawn) [GSK1379710]	12%	25%	3%	0%	7%	5%	56%	69%	81%	32%	39%	32%	23%	16%	26%	22%	0%	2%	4%	10%
NS(=O)(=O)c1cccc(N/C=C2\C(=O)Nc3ccc(S(=O)(=O)Cc4c(Cl)cccc4Cl)cc32)c1 [GSK398099]	75%	0%	91.8%	0%	26%	4%	49%	0%	29%	37%	21%	14%	0%	6%	30%	27%	0%	13%	4%	19%
Cc1ccc(-c2nc(Nc3ccncc3)c3ccccc3n2)s1 [GSK189015]	0%	0%	8%	29%	19%	14%	44%	0%	0%	15%	15%	17%	40%	53%	24%	76%	12%	12%	5%	7%
COc1cccc(NC(=O)Nc2ccc(C)c(-c3ccc(C(=O)Nc4ccncc4)cc3)c2)c1 [GSK1398474]	11%	0%	0%	10%	16%	20%	4%	0%	2%	31%	0%	6%	13%	0%	0%	0%	0%	6%	0%	0%
COc1ccc(CSc2nnc(-c3ccc4c(c3)CCO4)o2)cc1	0%	0%	0%	0%	0%	0%	0%	0%	0%	0%	0%	0%	0%	0%	0%	0%	0%	0%	0%	0%
Nc1nccc(-c2c(-c3ccc(F)cc3)ncn2C2CCN(Cc3ccccc3)CC2)n1 [SB-219980]	0%	0%	96.5%	35%	10%	0%	0%	0%	0%	0%	0%	0%	0%	0%	7%	49%	15%	31%	0%	22%
Cl.Cl.Cl.N#Cc1ccc(CCNc2nccc(-c3cccc(CN4CCNCC4)c3)n2)cc1 [GSK2137462]	9%	3%	3%	4%	5%	18%	56%	0%	0%	0%	0%	5%	14%	2%	0%	0%	23%	11%	12%	2%
Cn1cncc1-c1cc2c(Nc3ccc(OCc4ccccc4)cc3)ncnc2cn1 [GW281179]	18%	0%	0%	1%	20%	11%	0%	37%	0%	12%	18%	10%	7%	21%	96.8%	27%	0%	0%	0%	0%
Cn1cnc2c(N)ncnc21 [SKF-97623]	74%	0%	0%	3%	0%	0%	56%	24%	7%	0%	0%	0%	0%	0%	0%	0%	0%	0%	0%	0%
COc1ccc(Nc2nccc(-c3ccc(NC(=O)c4cc5cc(F)ccc5[nH]4)cc3)n2)cc1 [GSK1229496]	23%	0%	0%	47%	0%	0%	9%	13%	0%	0%	0%	22%	0%	0%	23%	0%	0%	0%	0%	8%
Fc1ccc(-c2nn3cccc(F)c3c2-c2ccncc2)cc1 [GW475620]	0%	0%	32%	0%	12%	0%	15%	0%	2%	0%	0%	14%	14%	5%	22%	9%	0%	12%	0%	12%
COc1ccc(Nc2nccc(NCCNC(=O)Nc3cc(C)ccc3C)n2)cc1 [GSK1379899]	0%	0%	0%	0%	0%	0%	3%	0%	7%	0%	0%	7%	0%	15%	17%	0%	0%	28%	0%	0%
COc1cccc(CNC(=O)NC2CCN(c3ccnc(Nc4ccc(F)cc4)n3)C2)c1 (stereo not drawn) [GSK1379723]	0%	0%	0%	0%	16%	4%	0%	0%	5%	0%	1%	16%	17%	100%	20%	22%	17%	19%	1%	4%
c1ccc(-c2ccnc3[nH]ccc23)cc1 [SB-693578]	7%	0%	8%	0%	9%	11%	22%	67%	37%	0%	28%	2%	6%	28%	63%	73%	0%	33%	0%	33%
CC(=O)c1c(C)c2cnc(Nc3ccc(N4CCNCC4)cn3)nc2n(C2CCCC2)c1=O	0%	0%	0%	0%	7%	0%	0%	0%	0%	0%	0%	0%	92.1%	5%	0%	0%	0%	0%	45%	0%
COC(=O)C(Cc1ccccc1)NC(=O)NC1CCN(c2ccnc(Nc3ccc(F)cc3)n2)C1 (stereo not drawn) [GSK1379714]	10%	0%	6%	0%	4%	0%	98.2%	23%	25%	0%	0%	21%	0%	0%	33%	19%	0%	0%	0%	0%
Cc1ccc(NC(=O)Nc2ccccc2F)cc1-c1ccc(C(=O)Nc2ccncc2)cc1 [GSK1398477]	6%	0%	10%	10%	34%	53%	10%	0%	0%	21%	3%	11%	22%	8%	0%	0%	9%	8%	0%	0%
